Reference: PubChem BioAssay AID1527 (The Scripps Research Institute Molecular Screening Center, 2009)
About 2,600 (0.9%) of roughly 290,000 compounds were called active. This is one part of a sample in which actives are shown more often than they occur.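 The calls were made as follows: active = inhibition above the mean of all tested compounds plus 3 SD, cutoff set per screening run (cut at about 7.5% in these data); inactive = the rest.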

tested on: VIM-2 metallo-beta-lactamase (Pseudomonas aeruginosa); experiment: VIM-2 metallo-beta-lactamase inhibitors, primary screen, biochemical, epi-absorbance readout, Pseudomonas aeruginosa enzyme (AID 1527); details: purified VIM-2, nitrocefin hydrolysis, epi-absorbance fluorescence; at 5.6 µM; active compounds read high;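 also: red hydrolysis product quenches plate fluorescence so inhibitors raise well fluorescence; 0% = enzyme with DMSO and 100% = DMSO without enzyme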

inhibition, active:
Cc1nc2ccccc2c2oc(C(=O)NCCCN3CCC(C)CC3)cc12 16.2%
Fc1ccc(-c2ccc(CNCc3ccccn3)o2)cc1Cl 38%
C=CCn1c(SCc2ccc(C(=O)NCCO)cc2)nc2ccccc2c1=O 9.03%
CCN1CCCC1CNC(=O)c1cc2c(=O)n(C)c3ccccc3c2n1C (stereo not drawn) 19.9%
COc1nc(N=C(N)N)nc2c(C)cccc12 14.3%
O=C(COc1cc2oc(=O)c3c(c2cc1Cl)CCC3)NCCCN1CCOCC1 27.2%
CCC1CCCCN1CCCNC(=O)c1cc2c(Cl)nc3ccccc3c2s1 (stereo not drawn) 19.5%
CN1CCN(C(=O)CCc2ncc(C(F)(F)F)cc2Cl)CC1 7.72%
CCc1cc(C(=O)c2ccc(OC)cc2)c(NC(=O)CN2CCN(C)CC2)s1 7.76%
COc1ccc(-c2nn3c(-c4ccccc4)nnc3s2)cc1OC 14.4%
C=CCn1c(-c2ccccc2OCC)n[nH]c1=S 25.3%
Cc1ccc(Cl)cc1-c1ccc(/C=N/n2cnnc2)o1 27.4%
CCn1cc(S(=O)(=O)c2cccc(C)c2)c(=O)c2cc(F)c(N3CCN(C)CC3)cc21 12.1%
NC(N)=Nc1nc(-c2ccccc2)c2cc(Cl)ccc2n1 9.54%
O=C1Nc2cc(C(=O)N3CCC(N4CCCCC4)CC3)ccc2S/C1=C\c1ccccc1 27.9%
CCOC(=O)N1CCN(C(=O)C2CCN(c3ncnc4c3sc3cccc(F)c34)CC2)CC1 17.8%
Cn1c2ccccc2c(=O)c2c(O)cccc21 16.8%
CC1CCCC(C)N1CCCNC(=O)c1cc2c(=O)n(C)c3ccccc3c2n1C (stereo not drawn) 21.7%
Cc1cc(C)c2c(n1)nn1c(N3CCOCC3)cc(C)nc21 16.1%

inhibition, inactive:
O=C(Nn1c(SCc2ccc([N+](=O)[O-])cc2)nc2ccccc2c1=O)c1ccc(F)cc1 1.03%
CCOC(=O)c1oc2c(CN3CCN(C)CC3)c(O)ccc2c(=O)c1-c1ccc(Br)cc1 2.09%
COc1ccc(-c2ccc(CNCCCN3CCOCC3)o2)cc1Cl -0.71%
COc1ccc(C)cc1S(=O)(=O)N(CC(=O)Nc1cccc([N+](=O)[O-])c1)c1ccc(C)cc1 -0.96%
CCOC(=O)N1CCC(N2Cc3cccc(C(=O)Nc4ccc(S(=O)(=O)N(CC)CC)cc4)c3C2=O)CC1 1.9%
CCOC(=O)C1(c2ccccc2)NC(c2ccc(N(C)C)cc2)C2C(=O)N(C)C(=O)C21 (stereo not drawn) -1.25%
CN1C(=O)/C(=C\c2cc(Br)cs2)c2ccccc21 0.8%
CCCc1ccc(OCCNC(=O)c2ccccc2Br)cc1 -1.47%
COc1cc(NC(=O)CCNC(=O)Cn2ccc3ccccc3c2=O)cc(OC)c1OC -1.82%
O=c1[nH]c2c(c(=O)n1Cc1ccccc1)CCC2 -3.01%
Cc1ccc(Nc2c3c(nc4ccccc24)CCC3)cc1 5.26%
COc1ccc(C(=O)Nc2nc(-c3ccc(S(=O)(=O)N4CCOCC4)cc3)cs2)cc1 -4.64%
CCn1c(Cc2ccc(OC)cc2)nnc1SCC(=O)Nc1ccc(N2CCOCC2)cc1 -1.86%
COc1ccc(/C=C2\SC(=S)N(CCC(=O)Nc3ccccn3)C2=O)cc1OC -0.57%
CCS(=O)(=O)N1CCC(N2CCN(c3ccccc3)CC2)CC1 -1.31%
COc1ccc(C(=O)Nc2ccc(C3(C#N)CCCC3)cc2)cc1OC -1.46%
COCCCC1CCN(C(=O)C2CCC(=O)N(C3CCCCCC3)C2)CC1 (stereo not drawn) -3.17%
O=C(NC(=S)Nc1ncccn1)c1ccccc1Br -1.46%
Fc1ccc(Br)cc1/C=N/n1cnnc1 1.26%
CCc1nn(CC(=O)N2CCN(CC)CC2)c(=O)c2cccn12 -0.45%
O=C(Nc1ccc(N2CCOCC2)c(Cl)c1)c1ccc(S(=O)(=O)N2CCOCC2)cc1 -1.9%
COc1ccc(OC)c(-n2c(-c3ccn[nH]3)n[nH]c2=S)c1 -0.56%
O=C(N/N=C/c1cccnc1)c1ccc(NC(=O)c2ccc(F)cc2)cc1 -0.77%
COc1cc(-c2cc(C(=O)OCC(=O)Nc3ccc4c(c3)OCO4)c3ccccc3n2)cc(OC)c1OC 2.83%
Clc1ccc2nc(-c3ccccc3)nc(C(Cl)Cl)c2c1 -4.99%
CCOc1c(Br)cc(/C=C2\C(=O)N(CCC#N)N=C2C)cc1OC 0.69%
CCOc1cccc(-c2nn3c(-c4ccccn4)nnc3s2)c1 1.31%
CC1CCCCC1NC(=O)CCS(=O)(=O)c1ccc2c(c1)NC(=O)CO2 (stereo not drawn) -1.17%
COc1cccc2c(=O)n(CC(=O)N3CCCCCC3)ccc12 1.04%
CN(C)C(=O)c1coc2nc3ccccc3nc12 -2.21%
CCN(CC)C(=O)CSC(Nc1cccc(F)c1)=C(C#N)C#N -4.85%
CS(=O)(=O)Nc1ccccc1N=C(c1ccccc1)c1ccccc1 -0.7%
Cc1cc(C)c2nc(-c3ccco3)cc(C(=O)O)c2c1 -2.98%
C=CCNC(=S)NNC(=O)c1cc(Cl)ccc1OC -5.71%
O=C(/C=C/c1ccc2c(c1)OCCO2)c1ccc(O)cc1 0.15%
O=C1C2C3C=CC(C4CC34)C2C(=O)N1/N=C/c1ccc(-c2ccccc2[N+](=O)[O-])o1 (stereo not drawn) -0.54%
Cc1nc(N)nc(SCc2ccc([N+](=O)[O-])cc2)c1N -0.52%
CC1(C)Cc2c(sc(NC(=O)C(=O)NCC3CCCO3)c2C(=O)O)CO1 (stereo not drawn) -1.53%
Cc1cccc(C)c1NC(=O)CS(=O)CC(=O)N1CCN(c2ccccc2)CC1 (stereo not drawn) -3.23%
O=C(NCC(=O)N1CCC2(CC1)NCCc1[nH]cnc12)c1ccc(Br)cc1 0.87%
CCCCC(CC(C)O)c1n[nH]c(=S)n1-c1ccccc1 (stereo not drawn) -4.22%
Brc1ccccc1C1N=C(c2ccccc2)NO1 (stereo not drawn) -2.78%
O=C(CCC1CCCN(C(=O)c2ccc(F)c(F)c2)C1)N1CCN(c2ccccn2)CC1 (stereo not drawn) -0.15%
Cc1noc(C)c1CSCC(=O)N(CCC(C)C)c1c(N)n(Cc2ccccc2)c(=O)[nH]c1=O -3.06%
CCCCc1cc(=O)oc2c(C)c(OCC(=O)N3CCC(C(N)=O)CC3)ccc12 -1.28%
COc1ccc(C(C(=O)NC2CCCCC2)N(C(=O)c2snc(C(N)=O)c2N)c2ccccc2OC)cc1 (stereo not drawn) -3.87%
Cc1ccc(NS(=O)(=O)c2ccc3c(c2)NC(=O)CO3)cc1 -3.86%
Cc1nn(-c2ccccc2)c(C)c1NC(=O)COc1ccc(Cl)cc1Cl -1.49%
Cc1ccccc1C(CC(=O)c1cccs1)C(C#N)C#N (stereo not drawn) -2.96%
O=C(Oc1c(-c2ccco2)oc2ccccc2c1=O)c1cccnc1 0.08%
COc1ccc(OC)c(S(=O)(=O)n2c([N+](=O)[O-])cnc2C)c1 -2.01%
Cc1ccc(C)c(CN2CCC(CNC(=O)Nc3ccc(C)c(F)c3)CC2)c1 -1.95%
O=S(=O)(Nc1cccc(-n2cnnn2)c1)c1cnc(Cl)c(Cl)c1 -1.96%
CN(C)c1ccnc2sc(C(=O)c3ccccc3)c(N)c12 -2.05%
C=CCn1c(-c2ccc3[nH]c(C)c(C)c3c2)n[nH]c1=S 5.39%
Cc1cc(NC(=O)/C=C/C(=O)N(c2ccccc2C)C(C(=O)NC2CCCC2)c2ccc(F)cc2)no1 (stereo not drawn) 1.56%
COc1ccc(S(=O)(=O)N2CCN(C(=O)N(C)C)C2C)cc1 (stereo not drawn) -2.86%
Cc1cccc(-c2nc(Nc3ccc(O)cc3)c3ccccc3n2)c1 -0.38%
CCc1ccc(N(CC(=O)NCc2cccnc2)S(=O)(=O)c2ccccc2)cc1 -2.09%
O=C(NCC1CCCO1)c1ccccc1-c1nc(-c2ccccc2Cl)no1 (stereo not drawn) -2.71%
CC1=NN(c2ccc(Cl)c(C(=O)O)c2)C(=O)/C1=C/c1ccc(-c2ccccc2[N+](=O)[O-])o1 -1.65%
O=C(COC(=O)c1c2c(nc3ccccc13)/C(=C\c1cccs1)CCC2)Nc1ccccc1Cl -4.79%
Cc1cc2c(cc1C)[n+](C)cn2CC(O)COCC1CC=CCC1 (stereo not drawn) -3.17%
COc1ccc(CNc2cc(C)cc(C)c2)cc1OC -0.65%
Brc1cc(/C=N/n2cnnc2)oc1Br -2.87%
C=CCn1c(-c2sc(-c3ccccc3)nc2C)n[nH]c1=S -5.93%
COc1ccc2nc(/N=C(\N)NC(=O)Nc3ccccc3)nc(C)c2c1 -0.81%
CCCc1[nH]nc2c1C(C1CC=CCC1)C(C#N)=C(N)O2 (stereo not drawn) 1.47%
Cc1ccccc1NC(=O)C1CCN(C(=O)NC2CCCCC2)CC1 -1.56%
COc1cc(S(=O)(=O)N(Cc2cccs2)C2CC2)ccc1-n1cnnn1 -1.52%
Cc1ccc(Oc2nc3ccccc3n3c(C)nnc23)cc1 0.26%
CCn1ccnc1CNC(=O)CC1C(=O)NCCN1Cc1ccc(F)cc1Cl (stereo not drawn) -4.36%
Cc1ccc(S(=O)(=O)N(CC(=O)NCCSC2CCCCC2)c2ccccc2F)cc1 -2.1%
O=C(N/N=C/c1ccc(Cl)c(Cl)c1)c1ccc2nc[nH]c2c1 -1.16%
